Source: PubChem
Tau fibril FP: blocks human tau fibril formation measured by polarization. P10636. K18 P301L tau heparin fibrillization, Alexa594 FP, 6 h. Potency, µM (highest dose often 57.7 µM), inactives show top-dose activity, negative = inhibition, usual class: inhibitors. 0.39% of 280,000 active; also: potency is read from the fitted curve at half-maximal effect; nearly all actives have a fitted effect of over 55% in size
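Quantitative HTS format: compounds meet 15 uM recombinant K18 P301L tau and Alexa 594-tau tracer in 100 mM sodium acetate pH 7; 20 uM heparin triggers fibrillization at 37 C over 6 hr; FP gives the signal.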
Tau fibril ThT: inhibitors of human tau fibril formation, thioflavin T binding; P10636; recombinant tau K18 P301L, heparin-induced fibrillization, ThT fluorescence; Potency, µM (top dose mostly 57.4 µM), inactives show top-dose activity, negative = inhibition, actives largely listed as inhibitors; 2.1% of 270,000 active; AID 1460; also: potency is read from the fitted curve at half-maximal effect; nearly all actives have a fitted effect of over 55% in size
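ThT emission at 510 nm, taken 1 hr after adding 30 uM dye, quantifies aggregates formed when 20 uM heparin acts on human tau K18 P301L for 6 hr at 37 C.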
Tau fluor cs: counter-screen for tau fibril formation inhibitors | Potency, µM (top dose mostly 57.7 µM), for inactives: at the highest dose activity change, negative = decrease | AID 1463 | tau K18 P301L (four-repeat tau fragment) Alexa594 fluorescence, heparin fibrillization | 0.93% of 280,000 active; also: potency is read from the fitted curve at half-maximal effect; nearly all actives have a fitted effect of over 55% in size
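Human K18 P301L tau (15 uM unlabeled plus 0.24 uM Alexa 594-labeled, final) in 100 mM sodium acetate pH 7 was mixed with compound and 20 uM heparin and incubated 6 hr at 37 C.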
FBPA coupling cs: coupling enzyme interference in Giardia aldolase counter-screen; coupling enzyme system counterscreen, AmpLite Red fluorescence; activity change, negative = inhibition, % at 58.2 µM, hits read low; 0.67% of 290,000 active; AID 2472; in the data active = activity change below about -30%
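First, compound is pin-transferred into glyceraldehyde-3-phosphate coupling-enzyme reagent at 57.5 uM final and held 10 min at RT. Next, substrate, coupling system and AmpLite Red are added. After 20 min RT, fluorescence (525/598 nm) is read.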
USP1 inh: blocks the human USP1/UAF1 deubiquitinase complex | O94782 | recombinant USP1/UAF1, Ub-Rhodamine cleavage fluorescence | Potency, µM (doses to about 57.1 µM), for the others: at the top dose activity change, negative = inhibition, usual class: inhibitors | 0.23% of 390,000 active | AID 743255; also: potency is read from the fitted curve at half-maximal effect; nearly all actives have a fitted effect of over 60% in size
Target sequence (O94782 whole entry, looked up): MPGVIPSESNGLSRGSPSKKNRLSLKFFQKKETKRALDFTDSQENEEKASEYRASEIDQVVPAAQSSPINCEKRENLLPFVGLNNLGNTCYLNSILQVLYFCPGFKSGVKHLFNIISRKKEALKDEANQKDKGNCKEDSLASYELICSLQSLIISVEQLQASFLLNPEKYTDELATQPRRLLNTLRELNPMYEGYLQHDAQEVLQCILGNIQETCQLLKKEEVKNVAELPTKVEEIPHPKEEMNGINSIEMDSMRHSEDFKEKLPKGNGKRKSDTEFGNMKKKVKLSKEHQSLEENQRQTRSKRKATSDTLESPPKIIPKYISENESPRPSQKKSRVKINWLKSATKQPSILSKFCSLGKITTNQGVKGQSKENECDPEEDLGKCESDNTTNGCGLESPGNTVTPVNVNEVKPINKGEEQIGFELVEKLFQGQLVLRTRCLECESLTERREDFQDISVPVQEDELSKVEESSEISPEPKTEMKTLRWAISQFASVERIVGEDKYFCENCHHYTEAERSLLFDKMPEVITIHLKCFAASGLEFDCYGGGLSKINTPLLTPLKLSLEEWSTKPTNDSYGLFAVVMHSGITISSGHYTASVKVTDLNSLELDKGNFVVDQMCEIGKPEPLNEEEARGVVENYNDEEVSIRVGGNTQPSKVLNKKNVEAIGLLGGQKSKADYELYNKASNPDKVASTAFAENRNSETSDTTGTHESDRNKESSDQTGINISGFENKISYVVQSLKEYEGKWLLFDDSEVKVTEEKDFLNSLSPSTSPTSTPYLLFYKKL
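1 nM enzyme complex + cpd, 15 min RT; start with Ub-Rho 150nM final; kinetic fluorescence ex 480/em 540, 6 reads q60 s. Buffer 50mM HEPES pH 7.8, 0.5mM EDTA, 0.1 mg/ml BSA, 1mM TCEP, 0.01% Tween-20.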
An asterisk follows results filed as active; ? = inconclusive; nt = not tested or not shown; ! = a repeat was not active; [ ] = dose if it differs, or a comment. An excerpt weighted towards active compounds, which were near 2.3% of everything screened. Unless noted, calls follow the shape of the dose curve; as a rule, active = well fitted curve in the direction sought with a large enough effect; inconclusive = small, poorly fitted or top-dose-only effect, or another doubt; inactive = no such curve, though single readings can be large; an effect the other way counts as inactive or inconclusive. % is scaled to controls: 0 for no effect and ±100 for the full control effect.

SMILES	Tau fibril FP	Tau fibril ThT	Tau fluor cs	FBPA coupling cs	USP1 inh
NC1=C(Br)C(=O)c2ccccc2C1=O	-13%	?	-20%	-19	8.9µM*
C[C@@H](NC(=O)[C@@H](N)Cc1ccc(O)cc1)C(=O)NCC(=O)N(C)[C@@H](Cc1ccccc1)C(=O)NCCO	nt	nt	nt	3	nt
C=C1C(=O)O[C@H]2[C@H]1[C@H](OC(=O)CC(=O)O[C@@H]1C[C@@H](C)[C@@H]3C=CC(=O)[C@@]3(C)[C@H]3OC(=O)C(=C)[C@H]13)C[C@@H](C)[C@H]1C=CC(=O)[C@]12C	11µM*	16µM*	-8%	-1	-6%
COCCCNC(=O)c1c(NC(=O)c2ccco2)n(Cc2ccccc2)c2nc3ccccc3nc12	?	?	?	-13	?
CNc1ccc2oc(C[C@H]3O[C@@]4(CC[C@H]3C)O[C@H]([C@H](C)C(=O)c3ccc[nH]3)[C@H](C)C[C@H]4C)nc2c1C(=O)O	-10%	?	?	-30	-22%
N#CC(C#N)=NNc1ccc(S(N)(=O)=O)cc1	-9%	10µM*	-27%	7	-28%
CCCCC/C=C\C/C=C\C/C=C\C/C=C\CCCC(=O)NCc1ccoc1	?	22µM*	-12%	1	nt
COC[C@H]1OC(=O)c2coc3c2[C@@]1(C)C1=C(C3=O)[C@@H]2CCC(=O)[C@@]2(C)C[C@H]1OC(C)=O	25µM*	14µM*	?	nt	-3%
CCOC(=O)c1c(N)n(CCCOC(=O)c2ccco2)c2nc3ccccc3nc12	-6%	-18%	-12%	-1	-19%
Cc1ccc(-n2sc3ccccc3c2=O)cc1	?	32µM*	-21%	4	-17%
CC(=O)OCC(N)C(=O)c1ccccc1 (centres undefined)	3%	-2%	0%	1	nt
C[C@@H]1CC[C@H]2[C@H](C)[C@H]3CC[C@@]4(O)[C@@H]5CC(=O)[C@H]6CC(=O)CC[C@]6(C)[C@H]5C[C@H]4[C@@H]3CN2C1	nt	nt	nt	-4	nt
O=C(Nc1ccc(Cl)c(C(F)(F)F)c1)C1CCCN(S(=O)(=O)c2cccc3cccnc23)C1 (centres undefined)	-19%	-1%	?	nt	7%
COCCCn1c(N)c(C(=O)OCCOC)c2nc3ccccc3nc21	-7%	-16%	-9%	-18	-7%
C[n+]1c2cc(N)ccc2cc2ccc(N)cc21	5%	?	?	-16	4µM*!
O=C(Nc1ccc2nc(SCC(=O)N3CCOCC3)sc2c1)c1ccc(Cl)cc1	?	7%	-25%	nt	-20%
C=C(CC1CC(O)[C@]2(C)OC3CC4OC5C[C@]6(C)O[C@]7(C)CCC8OC9C[C@]%10(C)OC%11C(C)=CC(=O)OC%11CC%10OC9C[C@@H](C)C8OC7CC6O[C@]5(C)C/C=C\C4OC3CC2O1)C(=O)O (some centres undefined)	9%	-11%	8%	-2	-4%
NCCNC[C@@H](N)CCCN=C(N)N[N+](=O)[O-]	nt	nt	nt	-2	nt
O=[N+]([O-])c1ccc(N(CCO)CCO)c2c1no[n+]2[O-]	nt	nt	nt	nt	52%
Cc1ccc(C=C2C(Cl)=C(Cl)C(Cl)=C2Cl)cc1	?	16µM*	?	1	-18%
Cc1ccc(/C=C2\C(=O)NC(=S)N(c3cccc(F)c3)C2=O)o1	nt	nt	nt	3	?
Cc1cc(O)c2c(c1)C(=O)c1cc(O)cc(O)c1C2=O	11%	10µM*	16µM*[quencher]	-3	12%
CN1CCN(c2ccc(/C=C3\C(=O)NC(=S)N(c4cccc(Br)c4)C3=O)o2)CC1	-14%	16µM*	-19%	-1	32µM*
COc1cccc(CSc2nc(-c3ccccc3OC)nc3c2Cc2c(CO)cnc(C)c2O3)c1	-1%	?	-10%	nt	-18%
CCCN1CCc2cccc3c2[C@H]1Cc1ccc(O)c(O)c1-3	nt	nt	nt	nt	-15%
SMILES	Tau fibril FP	Tau fibril ThT	Tau fluor cs	FBPA coupling cs	USP1 inh
O=C(N=Nc1c(O)[nH]c(=O)[nH]c1=O)C1COc2cc3ccccc3cc2O1 (centres undefined)	?	?	-11%	-30*	-19%
O=C(N/N=C/c1c(O)n(CCC2=CCCCC2)c(=S)[nH]c1=O)c1ccccc1	?	25µM*	?	10	-10%
O=C(CNC(=O)c1ccc(Br)cc1)NCC(=O)OCC(=O)c1ccc([N+](=O)[O-])cc1	?	28µM*	-25%	5	-1%
C=C(C=O)C[C@@H]1C[C@H](O)C2OC3C[C@]4(C)OC5/C=C\CC6OC7C(CC=CCC6OC5CCCC4OC3CC2O1)OC1CC2OC3CC(=O)OC3C[C@@H](C)C[C@@]2(C)OC1C[C@@H]7C (some centres undefined)	4µM*	3.5µM*	-15%	-4	-14%
CC1(C)[C@H](C(=O)O[C@H](C#N)c2cccc(Oc3ccccc3)c2)[C@@H]1C=C(Br)Br	nt	nt	nt	0	nt
Cc1ccc(N2C(=O)/C(=C/c3ccc(CN(CCC#N)S(C)(=O)=O)o3)C(=O)NC2=S)cc1C	?	18µM*	-26%	1	nt
CCCNC(=O)c1c(N)n(Cc2ccc3c(c2)OCO3)c2nc3ccccc3nc12	?	?	?	-21	-5%
Nc1ccc2c3c(cccc13)-c1ccccc1-2	nt	nt	nt	nt	5.6µM*
CC(C)CNC(=O)c1c(N)n(Cc2ccc3c(c2)OCO3)c2nc3ccccc3nc12	?	?	?	-51*	-21%
C=C(C)C1Cc2c(ccc3c2OC2COc4cc(OC)c(OC)cc4C2C3=O)O1 (centres undefined)	11%	?	-27%	-1	nt
O=C(Nc1ccccc1)c1ccccc1I	nt	nt	nt	-3	nt
O=C1C(Cl)=C(N2CCCCCC2)C(=O)N1c1ccccc1	?	25µM*	?	8	-26%
CC[C@H](C)[C@H](NC(=O)[C@@H](N)Cc1ccc(O)cc1)C(=O)NCC(=O)N[C@@H](CO)C(=O)N[C@@H](CCCN=C(N)N)C(N)=O	nt	nt	nt	-1	nt
N#Cc1c(/N=C/c2c(O)n(Cc3ccco3)c(=O)[nH]c2=O)sc2c1CCCC2	?	20µM*	-23%	-1	-24%
O=C1C(=O)c2ccccc2-c2ccccc21	?	3.2µM*	-22%	-82*	1µM*
Cc1ccccc1OCC(=O)Nc1ccccc1C(=O)OCc1cc(=O)n2nc(C3CC3)sc2n1	11%	-1%	0%	nt	?
Cc1cccc(-n2c(O)c(/C=N/Nc3nc4c(c(=O)n(C)c(=O)n4C)n3C)c(=O)[nH]c2=S)c1	?	13µM*	?	-5	-26%
COC(=O)C1=CO[C@@H](C)[C@@H]2CN3CCc4c([nH]c5cc(OC)ccc45)[C@@H]3C[C@H]12	-8%	22µM*	?	-28	nt
COCCNC(=O)c1c(NC(=O)c2ccc(Br)o2)n(Cc2ccccc2)c2nc3ccccc3nc12	-8%	?	-29%	-44*	?
CC1CCN(S(=O)(=O)c2ccc(NN=C(C#N)C#N)cc2)CC1	-2%	14µM*	?	6	nt
CC1OC(O[C@H]2C[C@@H](O)[C@]3(CO)[C@@H]4C(CC[C@]3(O)C2)[C@@]2(O)CC[C@H](C3=CC(=O)OC3)[C@@]2(C)C[C@H]4O)C(O)C(O)C1O (some centres undefined)	2%	6%	0%	nt	nt
COc1ccc(-c2c3c(=O)n(C)c(=O)n(C)c3c3n2-c2ccccc2NC3c2ccccc2OC)cc1 (centres undefined)	10%	?	-9%	nt	0%
